Measured values taken from the supplement of paper PMC10849652.
Of roughly 7,900 targets only a part is listed; those with a hit were picked by preference. About 0.6% of all pairs of compound and target were hits.

Tests used:
Experiment in all cases: log2 fold change, soluble protein after heating vs DMSO (PISA); higher = thermal stabilisation; K562 cells, 10 uM, 30 min; active = over 0.2 and 3.5 SD of the protein, either way, in both replicates (recomputed)
[1] = compound: C1=CC=C(C=C1)[C@H](COC2=CC3=C(C=C2)NC(=O)N3)NC(=O)C4=CC=CN(C4=O)CC5=CC(=C(C=C5)F)F
In short: (§1)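 K562 cells at 2×10^6 cells/mL were treated for 30 min with 10 μM compound, and aliquots were heated for 3 min over 48°C-58°C before pooling. Extraction used PBS with 0.5% NP-40 at 4°C, and soluble protein was the supernatant after 21,000xg for 90 min, measured by TMTpro 16plex LC-MS/MS with channel sums equalised. Thermal stability values, relative to control samples and from duplicates, are log2 fold changes.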

[2] = compound: CC1=C(SC2=C1C(=N[C@H](C3=NN=C(N32)C)CC(=O)N)C4=CC=C(C=C4)Cl)C
In short: as §1

[3] = compound: CC1=C2C(=CC=C1)N=C(N(C2=O)C3=CC=CC=C3C)CN4C=NC5=C(N=CN=C54)N
In short: as §1

[4] = compound: Cc1sc2c(c1C)C(c1ccc(Cl)cc1)=N[C@@H](CC(=O)OC(C)(C)C)c1nnc(C)n1-2
In short: as §1

[5] = compound: c1ccc([C@@H]2C[C@H]2NC2CCNCC2)cc1
In short: as §1

Measured: log2 fold change

REL (UniProt Q04864)
UniProt Q04864, sequence (Q04864 whole entry, looked up): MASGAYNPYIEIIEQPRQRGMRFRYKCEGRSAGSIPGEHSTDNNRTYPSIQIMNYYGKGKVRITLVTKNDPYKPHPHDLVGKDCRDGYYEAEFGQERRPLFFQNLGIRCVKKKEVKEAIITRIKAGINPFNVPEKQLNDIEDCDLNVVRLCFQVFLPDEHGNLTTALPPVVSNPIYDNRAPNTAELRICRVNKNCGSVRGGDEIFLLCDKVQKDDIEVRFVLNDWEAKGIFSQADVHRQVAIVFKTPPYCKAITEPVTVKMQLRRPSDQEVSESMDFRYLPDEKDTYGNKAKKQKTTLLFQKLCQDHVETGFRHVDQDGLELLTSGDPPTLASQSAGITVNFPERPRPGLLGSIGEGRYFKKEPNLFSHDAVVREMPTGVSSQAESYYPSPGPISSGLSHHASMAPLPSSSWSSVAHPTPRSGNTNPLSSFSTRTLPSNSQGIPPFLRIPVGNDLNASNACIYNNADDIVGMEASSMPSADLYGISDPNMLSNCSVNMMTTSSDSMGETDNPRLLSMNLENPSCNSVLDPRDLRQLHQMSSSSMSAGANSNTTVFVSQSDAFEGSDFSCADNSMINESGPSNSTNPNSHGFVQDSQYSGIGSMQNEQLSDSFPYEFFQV
inactive: [1] 0.058 | [2] 0.048 | [3] 0.046 | [4] 0.037 | [5] 0.065

SF3B5 (UniProt Q9BWJ5)
UniProt Q9BWJ5, sequence (Q9BWJ5 whole entry, looked up): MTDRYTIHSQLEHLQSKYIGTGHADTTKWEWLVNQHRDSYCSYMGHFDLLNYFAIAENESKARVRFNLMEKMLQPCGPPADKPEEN
inactive: [1] 0.056 | [3] -0.032 | [4] 0.007

RPS3 (UniProt P23396)
inactive: [1] 0.055 | [2] -0.118 | [3] -0.127 | [4] 0.083 | [5] 0.015

RGS10 (UniProt O43665)
UniProt O43665, sequence (O43665 whole entry, looked up): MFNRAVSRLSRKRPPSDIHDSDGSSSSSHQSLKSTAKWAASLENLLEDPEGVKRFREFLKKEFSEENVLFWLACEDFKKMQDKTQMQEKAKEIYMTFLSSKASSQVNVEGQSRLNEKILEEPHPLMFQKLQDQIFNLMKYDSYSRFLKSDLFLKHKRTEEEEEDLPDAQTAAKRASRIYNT
inactive: [1] 0.014 | [2] 0.042 | [3] -0.035 | [4] -0.022 | [5] -0.058

RPS19 (UniProt M0R2L9)
inactive: [4] 0.183

ROMO1 (UniProt P60602)
UniProt P60602, sequence (P60602 whole entry, looked up): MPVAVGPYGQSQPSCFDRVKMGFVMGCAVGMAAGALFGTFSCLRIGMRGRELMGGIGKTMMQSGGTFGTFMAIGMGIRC
inactive: [1] 0.045 | [2] -0.061 | [4] 0.172 | [5] 0.082

RUFY3 isoform 3 (UniProt Q7L099)
UniProt Q7L099, sequence (Q7L099 whole entry, looked up): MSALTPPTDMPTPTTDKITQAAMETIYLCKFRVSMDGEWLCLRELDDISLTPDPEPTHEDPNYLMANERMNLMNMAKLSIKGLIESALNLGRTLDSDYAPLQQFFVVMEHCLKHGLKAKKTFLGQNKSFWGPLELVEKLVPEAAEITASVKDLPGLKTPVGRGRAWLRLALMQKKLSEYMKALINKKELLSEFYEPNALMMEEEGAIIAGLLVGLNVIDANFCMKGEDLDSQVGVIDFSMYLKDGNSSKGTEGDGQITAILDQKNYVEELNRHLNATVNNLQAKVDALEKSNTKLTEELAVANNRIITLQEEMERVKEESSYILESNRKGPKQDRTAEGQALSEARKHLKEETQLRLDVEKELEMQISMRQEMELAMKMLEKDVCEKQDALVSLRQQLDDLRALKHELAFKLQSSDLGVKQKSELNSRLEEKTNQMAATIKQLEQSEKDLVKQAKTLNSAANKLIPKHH
inactive: [2] -0.004 | [3] 0.061 | [4] 0.016 | [5] 0.029

RPS9 (UniProt P46781)
inactive: [1] 0.073 | [2] -0.19 | [3] -0.24 | [4] 0.134 | [5] 0

SAMD4B (UniProt Q5PRF9)
UniProt Q5PRF9, sequence (Q5PRF9 whole entry, looked up): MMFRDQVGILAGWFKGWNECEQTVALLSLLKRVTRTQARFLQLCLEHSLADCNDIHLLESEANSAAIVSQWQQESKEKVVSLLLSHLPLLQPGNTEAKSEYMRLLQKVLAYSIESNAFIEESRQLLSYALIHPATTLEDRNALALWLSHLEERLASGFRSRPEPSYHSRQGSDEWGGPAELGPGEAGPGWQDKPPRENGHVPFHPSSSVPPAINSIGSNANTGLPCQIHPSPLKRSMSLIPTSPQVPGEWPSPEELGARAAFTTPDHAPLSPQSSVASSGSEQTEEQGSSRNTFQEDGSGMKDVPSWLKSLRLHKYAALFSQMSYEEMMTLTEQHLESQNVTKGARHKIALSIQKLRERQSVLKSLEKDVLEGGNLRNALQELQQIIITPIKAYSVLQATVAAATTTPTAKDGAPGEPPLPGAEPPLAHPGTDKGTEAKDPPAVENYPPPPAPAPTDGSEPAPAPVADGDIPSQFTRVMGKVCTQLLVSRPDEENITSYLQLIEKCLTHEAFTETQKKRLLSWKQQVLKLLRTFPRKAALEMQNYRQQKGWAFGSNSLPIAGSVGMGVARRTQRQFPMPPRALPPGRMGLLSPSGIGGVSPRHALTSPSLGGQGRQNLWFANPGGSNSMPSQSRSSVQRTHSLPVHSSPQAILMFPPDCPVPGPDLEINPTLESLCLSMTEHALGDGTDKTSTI
inactive: [1] 0.107 | [2] -0.027 | [4] 0.039 | [5] 0.058

RUNX1 isoform 8 (UniProt Q01196)
UniProt Q01196, sequence (Q01196 whole entry, looked up): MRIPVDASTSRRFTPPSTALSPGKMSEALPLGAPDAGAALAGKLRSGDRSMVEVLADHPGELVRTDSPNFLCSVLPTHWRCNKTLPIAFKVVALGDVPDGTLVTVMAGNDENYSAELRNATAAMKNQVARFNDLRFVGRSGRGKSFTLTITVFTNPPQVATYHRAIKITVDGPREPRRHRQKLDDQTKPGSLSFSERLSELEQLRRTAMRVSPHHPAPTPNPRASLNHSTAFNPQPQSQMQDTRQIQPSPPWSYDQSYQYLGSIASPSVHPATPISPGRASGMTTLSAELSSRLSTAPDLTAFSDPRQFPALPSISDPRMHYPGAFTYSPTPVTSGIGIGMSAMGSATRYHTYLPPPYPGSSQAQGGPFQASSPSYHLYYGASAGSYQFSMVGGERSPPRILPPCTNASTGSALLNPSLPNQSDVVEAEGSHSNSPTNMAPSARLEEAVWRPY
inactive: [1] -0.042 | [3] 0.025

RMDN2 isoform 2 (UniProt Q96LZ7)
UniProt Q96LZ7, sequence (Q96LZ7 whole entry, looked up): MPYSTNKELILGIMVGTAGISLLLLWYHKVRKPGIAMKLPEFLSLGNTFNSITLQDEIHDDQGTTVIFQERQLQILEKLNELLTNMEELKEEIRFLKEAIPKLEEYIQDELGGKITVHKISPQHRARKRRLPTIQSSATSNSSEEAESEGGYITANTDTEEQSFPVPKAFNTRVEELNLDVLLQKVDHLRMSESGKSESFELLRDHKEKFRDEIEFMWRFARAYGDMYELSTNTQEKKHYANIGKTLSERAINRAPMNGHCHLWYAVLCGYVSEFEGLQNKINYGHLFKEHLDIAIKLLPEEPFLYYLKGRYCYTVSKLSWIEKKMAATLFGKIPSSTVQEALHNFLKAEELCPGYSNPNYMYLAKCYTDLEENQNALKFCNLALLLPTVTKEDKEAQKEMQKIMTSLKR
inactive: [3] 0.164

SDHAF4 (UniProt Q5VUM1)
UniProt Q5VUM1, sequence (Q5VUM1 whole entry, looked up): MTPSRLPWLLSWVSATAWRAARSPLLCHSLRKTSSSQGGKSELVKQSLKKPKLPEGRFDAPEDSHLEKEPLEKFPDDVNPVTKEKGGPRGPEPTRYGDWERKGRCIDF
inactive: [1] 0.053 | [2] 0.16 | [4] -0.025 | [5] 0.073

SIK3 (UniProt H0Y4E8)
inactive: [2] 0.034 | [3] 0.025 | [4] 0.118 | [5] 0.028

SCYL3 isoform 2 (UniProt Q8IZE3)
UniProt Q8IZE3, sequence (Q8IZE3 whole entry, looked up): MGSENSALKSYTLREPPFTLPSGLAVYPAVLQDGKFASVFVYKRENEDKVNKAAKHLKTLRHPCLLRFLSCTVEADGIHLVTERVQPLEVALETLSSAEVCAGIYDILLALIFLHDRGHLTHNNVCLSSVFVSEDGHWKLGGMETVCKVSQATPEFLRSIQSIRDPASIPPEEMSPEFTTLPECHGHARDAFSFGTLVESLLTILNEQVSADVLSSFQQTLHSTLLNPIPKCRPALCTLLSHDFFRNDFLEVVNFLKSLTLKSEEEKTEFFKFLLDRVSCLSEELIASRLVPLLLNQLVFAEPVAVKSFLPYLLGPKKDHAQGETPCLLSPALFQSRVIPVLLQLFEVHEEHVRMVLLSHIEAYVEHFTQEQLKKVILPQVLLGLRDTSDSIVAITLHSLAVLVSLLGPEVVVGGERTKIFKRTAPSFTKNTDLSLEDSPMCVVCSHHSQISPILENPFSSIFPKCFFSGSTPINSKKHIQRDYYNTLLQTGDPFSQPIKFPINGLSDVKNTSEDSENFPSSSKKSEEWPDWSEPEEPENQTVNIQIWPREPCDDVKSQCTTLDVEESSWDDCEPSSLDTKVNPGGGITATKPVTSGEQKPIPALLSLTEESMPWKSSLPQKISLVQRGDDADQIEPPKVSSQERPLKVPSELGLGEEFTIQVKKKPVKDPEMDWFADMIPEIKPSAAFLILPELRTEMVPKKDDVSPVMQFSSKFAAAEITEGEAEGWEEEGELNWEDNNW
inactive: [1] -0.014 | [2] -0.006 | [3] 0.055 | [4] 0.041 | [5] -0.113

RPS16 (UniProt P62249)
inactive: [1] 0.049 | [2] -0.149 | [3] -0.192 | [4] 0.043 | [5] -0.003

RPS6KA1 isoform 2 (UniProt Q15418)
UniProt Q15418, sequence (Q15418 whole entry, looked up): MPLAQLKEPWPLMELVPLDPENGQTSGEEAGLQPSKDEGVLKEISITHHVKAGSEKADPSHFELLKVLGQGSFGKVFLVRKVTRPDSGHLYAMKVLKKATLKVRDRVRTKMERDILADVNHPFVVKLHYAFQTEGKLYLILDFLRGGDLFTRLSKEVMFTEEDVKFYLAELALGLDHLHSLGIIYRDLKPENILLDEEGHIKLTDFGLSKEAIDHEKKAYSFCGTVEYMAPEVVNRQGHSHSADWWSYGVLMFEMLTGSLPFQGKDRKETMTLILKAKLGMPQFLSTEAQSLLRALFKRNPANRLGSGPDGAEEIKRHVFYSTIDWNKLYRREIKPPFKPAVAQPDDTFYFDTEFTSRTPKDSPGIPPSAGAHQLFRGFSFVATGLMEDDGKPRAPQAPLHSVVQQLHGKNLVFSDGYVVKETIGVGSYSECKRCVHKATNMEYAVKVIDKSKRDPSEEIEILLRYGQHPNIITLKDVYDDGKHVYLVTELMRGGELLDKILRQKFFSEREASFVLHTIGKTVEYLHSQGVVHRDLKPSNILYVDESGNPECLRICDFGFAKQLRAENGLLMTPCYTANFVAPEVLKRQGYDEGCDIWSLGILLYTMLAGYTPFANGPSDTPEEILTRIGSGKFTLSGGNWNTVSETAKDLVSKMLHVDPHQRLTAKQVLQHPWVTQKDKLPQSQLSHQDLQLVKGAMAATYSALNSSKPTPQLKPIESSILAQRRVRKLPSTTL
inactive: [1] -0.059 | [2] 0.048 | [3] 0.051 | [4] -0.009 | [5] -0.018

SH2D1B (UniProt O14796)
UniProt O14796, sequence (O14796 whole entry, looked up): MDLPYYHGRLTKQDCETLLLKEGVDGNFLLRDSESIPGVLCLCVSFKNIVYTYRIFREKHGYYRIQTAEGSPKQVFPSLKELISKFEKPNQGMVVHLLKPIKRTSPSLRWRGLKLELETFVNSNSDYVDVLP
inactive: [2] 0.205 | [3] -0.047 | [4] 0.003 | [5] 0.033
